A selection: hits, their analogues and other compounds. The true share with any hit is near 2.8%.
KCNH2 3.1 block = KCNH2 3.1 (human) potassium channel inhibition; 340,000 compounds, 0.95% hits; AID 720553; activity change, % (tested at about 1.8 µM); U2OS KCNH2 3.1, thallium flux FluxOr; active compounds read low;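 active means maximum activity change below -70%; inconclusive means maximum activity change from -70% to -50%; inactive means maximum activity change above -50%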;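 further: thallium influx rate constant from kinetic fluorescence after stimulation buffer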
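Normalized rate constant (relative to positive and negative DMSO controls) derived from a 2 min kinetic fluorescence read after stimulation; U2OS cells expressing the 3.1 isoform via virus at 1.77 x 10^8 /mL.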
GLP-1R agonist = activates the human GLP-1 receptor. Potency, µM (top dose mostly 45.6 µM), usual class: activators. 380,000 compounds, 0.007% hits. P43220. HEK293 GLP-1R CRE-luciferase, luminescence, 4-6 h; cells express a hypersensitive GLP-1R form
GLS inhibitor = blocks human kidney-isoform glutaminase activity. GLS enzymatic activity, qHTS titration. O94925. Potency, µM (titrated, usually from 45.5 µM), most hits filed as inhibitors. 410,000 compounds, 0.21% hits
Target sequence (O94925 whole entry, looked up, canonical isoform): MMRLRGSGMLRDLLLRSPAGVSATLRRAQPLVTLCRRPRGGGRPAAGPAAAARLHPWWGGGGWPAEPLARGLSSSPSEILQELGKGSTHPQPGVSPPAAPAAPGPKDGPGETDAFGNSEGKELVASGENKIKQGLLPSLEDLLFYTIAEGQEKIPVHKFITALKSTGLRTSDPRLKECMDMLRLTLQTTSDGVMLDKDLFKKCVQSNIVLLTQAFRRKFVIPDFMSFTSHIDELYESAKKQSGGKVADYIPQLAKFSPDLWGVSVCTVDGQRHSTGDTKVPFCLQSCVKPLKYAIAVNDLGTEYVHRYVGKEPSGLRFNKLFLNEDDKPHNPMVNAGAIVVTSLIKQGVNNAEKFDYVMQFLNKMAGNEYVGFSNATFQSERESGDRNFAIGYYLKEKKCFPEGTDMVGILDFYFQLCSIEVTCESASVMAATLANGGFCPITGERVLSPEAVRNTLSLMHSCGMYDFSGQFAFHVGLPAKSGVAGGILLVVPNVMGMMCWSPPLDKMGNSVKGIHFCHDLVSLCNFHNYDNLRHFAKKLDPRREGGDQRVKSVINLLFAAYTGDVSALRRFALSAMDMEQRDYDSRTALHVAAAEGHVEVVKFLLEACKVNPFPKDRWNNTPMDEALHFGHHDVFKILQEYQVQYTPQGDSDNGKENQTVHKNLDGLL
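Coupled fluorescence readout: glutamate oxidase/HRP/Amplex Red detect glutamate formed by hKGA from L-glutamine (1 mM solution added). Buffer 45 mM KH2PO4 pH 8.2, 0.02% Tween-20; reads at t0 and 30 min RT.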
KCNH2 WT inh = blocks the wildtype human KCNH2 potassium channel | Q12809 | U2OS, BacMam KCNH2, thallium flux FluxOr; active compounds read low | activity change, % at 1.84 µM | 340,000 compounds, 0.37% hits | AID 720551;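 active means maximum activity change below -70%; inconclusive means maximum activity change between -70% and -50%; inactive means maximum activity change above -50%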
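U2OS cells transduced with wild-type KCNH2 virus are loaded with FluxOr dye for 45 min, and thallium flux is measured in kinetic reads before and after stimulation buffer. Rate constants are normalized to DMSO controls.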
HEK293 tox = cytotoxicity counter-screen for GLP-1 receptor inverse agonists; HEK293 cAMP-luciferase reporter cells, luminescence, 24 h; Potency, µM (series often up to 38.3 µM), actives largely listed as inhibitors; 410,000 compounds, 0.13% hits; AID 624418;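 further: loss of luciferase light is scored as toxicity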
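To flag toxic compounds, the library was rerun on cells for 24 hr at 37 deg C and 5% CO2. Viability-linked luminescence was captured 12 min after adding luciferase detection reagent.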
GLP1R inv ag = acts as inverse agonist at human GLP-1 receptor; HEK293 GLP-1R CRE-luciferase, luminescence, 24 h; GLP-1R form is constitutively active; Potency, µM (series often up to 38.3 µM), hits mostly inhibitors; 410,000 compounds, 1.6% hits; AID 624417; further: nearly all actives have a fitted effect of over 55% in size
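qHTS in 1536-well format: reporter HEK293 cells expressing constitutive GLP-1R activity in DMEM + 10% Nu serum, 24 hr with compounds at 37 deg C, luminescence read after 12 min with detection reagent.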
A number is an active result; i = inactive; ? = inconclusive; nt = no result shown; ! = not active in a repeat; [ ] = remark or other dose. Unless noted, the call rests on the fitted dose curve; in most records, active means well fitted curve in the direction sought with a large enough effect; inconclusive means small, poorly fitted or top-dose-only effect, or another doubt; inactive means no such curve, though single readings can be large; an effect the other way counts as inactive or inconclusive.

SMILES | KCNH2 3.1 block | GLP-1R agonist | GLS inhibitor | KCNH2 WT inh | HEK293 tox | GLP1R inv ag
COCCCNC(=O)/C(C#N)=C/c1ccc(OCC(=O)O)c(OC)c1 | i | i | 10µM | i | i | i
COc1ccc(OC)c(NC(=O)CSc2nc(=O)n(CCN(C)C)c3c2CCC3)c1 | nt | nt | i | nt | i | i
Cc1nc(N2CCN(c3ccccn3)CC2)c2c(C)c(C(=O)N3CCN(c4ccc(F)cc4)CC3)sc2n1 | i | i | i | i | i | ?
O=C(O)c1ccc(/C=N/Nc2ccc(F)cc2F)cc1 | i | i | ? | i | i | ?
CN(C)S(=O)(=O)c1ccc2c(c1)N(CC(=O)NCc1ccc(F)cc1)C(=O)CS2 | nt | nt | i | nt | i | i
CCC(=O)N1c2ccccc2CC1C(=O)NCc1ccc(CC)cc1 (configuration not stated) | nt | nt | i | nt | i | i
CCN(CC)S(=O)(=O)c1ccc2c(c1)nc(CN(C)C(=O)Nc1cccc(Cl)c1)n2C | nt | nt | ? | nt | i | i
COc1ccc(CN2CCCN(CC(=O)Nc3ccc(Br)cc3F)S2(=O)=O)cc1 | nt | nt | i | nt | i | ?
CCOC(=O)/C(=N\Nc1ccccc1Cl)N(C)C1CCCCC1 | i | i | i | i | i | 8.9µM
CC1CCN(C(=S)NC(=O)c2ccc(C(C)(C)C)cc2)CC1 | i | i | i | i | ? | 8.9µM
COc1ccc(-c2cc(C)no2)cc1S(=O)(=O)N1CCN(c2ccccn2)CC1 | i | i | i | i | i | i
CCN(CC)CCCN(c1ccccc1)C1Cc2ccccc2C1 | nt | i | i | nt | nt | nt
COc1ccc([N+](=O)[O-])cc1NC(=O)CSCc1cc(C)cc(C)c1 | i | i | i | i | i | ?
COC(=O)c1[nH]c2ccc(C)cc2c1NC(=O)CN1CCC(C)CC1 | i | i | i | i | i | 6.3µM
CCOc1ccc(CN(C)CC(O)COC(c2ccc(OC)cc2)c2ccc(OC)cc2)cc1 (configuration not stated) | -93 | i | i | -85 | ? | ?
COc1ccccc1NC(=O)CSCc1ccc([N+](=O)[O-])cc1 | -199 | i | i | -149 | i | i
COc1ccc(OCCN2CCN(C(=O)c3ccc(OC(F)F)c(OC)c3)CC2)cc1 | -76 | i | i | i | i | ?
C=C(C)C(=O)Nc1cccc(C2=NOC3(C2)C[C@@H](C(N)=O)N(C(=O)/C=C/C=C/C)C3)c1 (some centres not stated) | i | i | 11µM | i | i | i
CC1CCCN(C(=O)CN2CCC(c3nc4ccc(Cl)cc4[nH]3)CC2)C1 (configuration not stated) | i | i | i | i | i | ?
CC(C)CN(c1ccccc1)S(=O)(=O)c1nnc(NC(=O)C2CCCCC2)s1 | nt | nt | i | nt | i | i
Cc1ccc(NC(=O)c2cc3c(CO)cnc(C)c3oc2=Nc2cccc(C(N)=O)c2)cc1 | i | i | i | i | i | i
O=C1C=CC2(O[C@H](c3ccccc3)[C@@H](c3ccccc3)O2)[C@H](Sc2ccccc2O)C1 | i | i | i | i | 4.5µM | ?
COc1ccc(Nc2ccccc2NC(=O)c2ccccc2Br)cc1 | i | i | 10µM | i | i | ?
Cc1cccc(C)c1NC(=O)CN1CCN(C/C=C/c2ccccc2)CC1 | nt | i | i | nt | i | i
C/C(=N\NC(=S)NC(C)C)c1ccc2c(c1)OCCO2 | i | i | i | i | 4.47µM | 10µM
SMILES | KCNH2 3.1 block | GLP-1R agonist | GLS inhibitor | KCNH2 WT inh | HEK293 tox | GLP1R inv ag
NC(=S)NNc1cccc(Cl)c1 | -82 | i | i | i | i | i
CC(=O)c1cc(-c2ccc(F)cc2)n(CCC(=O)NCc2ccc(C)cc2)c1C | nt | nt | i | nt | i | i
Cc1ccc(N(C(C)C(=O)Nc2cc(Cl)ccc2Oc2ccccc2)S(C)(=O)=O)cc1 (configuration not stated) | -72 | i | i | i | i | ?
CCCC(=NCCc1c(C)[nH]c2ccccc12)C1=C(O)CC(c2ccccc2)CC1=O (configuration not stated) | i | i | i | i | ? | 2.5µM
CSc1ccc(CN(C)C(=O)c2cccc(S(=O)(=O)NCc3ccccc3)c2)cc1 | i | i | i | i | i | 5.01µM
CC(C)COc1ccc(C(=O)Nc2sc3c(c2C(=O)O)CC(C)(C)OC3)cc1 | i | i | i | i | i | 11µM
CCNCCC(CCC(C)C)c1ccc2c(c1)OCO2 (configuration not stated) | -99 | i | i | -79 | i | ?
O=C(NCCc1nc2ccccc2[nH]1)/C(=C/c1ccco1)NC(=O)c1ccccc1Br | i | i | i | i | i | i
COc1cccc(NC(=O)C2(C)CCN2CCc2ccccc2)c1 (configuration not stated) | nt | i | i | nt | i | 11.2µM
CCC(=O)N1CCCc2cc(S(=O)(=O)N3CCC(C(=O)Nc4ccc(F)c(F)c4)CC3)ccc21 | nt | nt | i | nt | i | 11µM
COc1ccc(/C=C(\C#N)C(=O)NCCc2ccccc2)cc1OCc1ccccc1 | i | i | i | i | i | ?
O=C(Nc1ccc(C(=O)N2CCC(O)(c3ccc(Cl)c(C(F)(F)F)c3)CC2)cc1)c1ccc(Br)o1 | i | i | i | i | i | 10µM
Cc1cc(C)cc(NC(=S)Nc2ccccn2)c1 | i | i | i | i | ? | ?
CCn1c(COc2ccc(C)cc2)nc2ccccc21 | i | i | i | i | i[7.66 µM] | i[7.66 µM]
CC1(C(=O)NCc2ccc(F)c(F)c2)Cc2c(-c3cccc(C(F)(F)F)c3)ccnc2O1 (configuration not stated) | nt | i | i | nt | i | 10µM
COc1ccccc1C(=O)Nc1ccnn1C1CCN(C/C=C/c2ccccc2)CC1 | -107 | i | i | -121 | i | ?
COc1cc2c(NCCCCCO)ncnc2c(OC)c1OC | i | i | i | i | i | i
Cc1c(C#N)c(NC(=O)CCl)n(Cc2ccccc2)c1C | i | i | i | i | ? | ?
CC(C)NC(=O)C1CCC(Cn2c(=O)c3sccc3n(CC(=O)Nc3ccccc3)c2=O)CC1 (configuration not stated) | nt | nt | i | nt | i | i
CCN(Cc1cc(=O)oc2cc(C)ccc12)c1ccccc1 | i | i | i | i | i | 10µM
CCCCC[C@H]1CN(CCc2ccccc2)C(=O)[C@@H]1CC(=O)NCc1ccc(OC)cc1 | i | i | i | i | i | ?
CCCCN1C(=O)C(=O)N(CC(=O)Nc2cc(Cl)ccc2OC)C1=O | i | i | i | i | i | i
O=C(O)c1ccc(Cl)c(S(=O)(=O)NCC2CCCO2)c1 (configuration not stated) | i | i | 10µM | i | i | i
Cc1ccc(C2=CC(c3ccc(Cl)cc3)n3nc(-c4ccc(C)cc4)nc3N2)cc1 (configuration not stated) | nt | nt | i | nt | i | 2.2µM
CCOc1cc(C(=O)N2CCC3(CC2)NCCc2[nH]cnc23)cc(OCC)c1OCC | i | i | i | i | i | i

Screening results deposited in PubChem by National Center for Advancing Translational Sciences (NCATS).
